Data published in the supplement of paper PMC10338343.
± gives the standard deviation.

System: MILI (PIWIL2) piRISC loaded with L1MC piRNA (26 nt)
Assay: pre-steady-state target cleavage rate (min^-1); guide: L1MC piRNA 5'p-UAACUAAAUACUAUGCAAGCUGUAGG; MIWI and MILI are mouse PIWI proteins and EfPiwi is from a freshwater sponge; tags in brackets are library labels; higher = faster piRNA-guided slicing of the target
Conditions: auxiliary factor: 500 nM mouse GTSF1
Method in brief: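 The method was Cleave-'n-Seq, in which uncleaved targets from a transcribed, DNA-blocked target RNA library were sequenced after exposure to active affinity-purified piRISC carrying one synthetic guide, with or without GTSF1 partner protein. Reactions contained 0.1 nM library, 1 nM piRISC and, where present, 500 nM GTSF1 in HEPES–potassium acetate buffer at 33 °C for 0–8 or 0–960 min. Reads were normalised to depth and to weakly complementary targets, three trials were pooled, and k3 was capped at 0.0001 min^-1. The pre-steady-state cleavage rate came from a burst-and-steady-state fit.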

Row | Sequence | pre-steady-state target cleavage rate
1 | UCCUCCUUCAGCUUGCAUAGUAUUUAGUUA | 0.297 ± 0.019
2 | UCCUGGAUGUGGUUGCAUAGUAAUUAGUUA | 0.162 ± 0.034
3 | UCCUGGAUCAGCUUGCAUAGUAUUUAGAUA | 0.114 ± 0.013
4 | UCCUGGAUGUGGUUGCAUAGUAUUUAGUUA | 0.163 ± 0.022
5 | UCCUGCUACUGCUUGCAUAGUAAUUAGUUA | 0.175 ± 0.023
6 | UCCUGGAUGAGCUUGCAUAGUAUUAAGUUA | 0.194 ± 0.029
7 | UCCUGGUACAGCUUGCAGAGUAUUUAGUUA | 0.121 ± 0.026
8 | UCCUGGAUGAGCUUGCAAAGUAUUUAGUUA | 0.0794 ± 0.011
9 | UCCUGGAACAGCUUCCAUUGUAUUUAGUUA | 0.11 ± 0.019
10 | UCCUGCUACAGCAUGCAUAGUAUUUAGUUA | 0.353 ± 0.022
11 | UCCUCCUACUGCUUGCAUAGUAUAUAGUUA | 0.179 ± 0.021
12 | UCCUGGUACAAGCUUGCAUAGUAUUUAGUUA | 0.196 ± 0.024
13 | UCCUGGUACAGCUAUGCAUAGUAUUUAGUUA | 0.259 ± 0.016
14 | UCCUGGAUGUCUUUGCAUAGUAUUUAGUUA | 0.119 ± 0.015
15 | UCCUGGUACAGCUAGCAUAGUAUUUUGUUA | 0.085 ± 0.028
16 | UCCUCCUACUGCUUGCAUAGAAUUUAGUUA | 0.0415 ± 0.0062
17 | UCCUGGUAGAGCUAGCAUAGUAUUUAGUUA | 0.216 ± 0.019
18 | UCCUGGUACAGCUUGUAUAGUAUUUAGUUA | 0.242 ± 0.017
19 | UCCUGCAACAGCUUGCAUAGUAAUUAGUUA | 0.34 ± 0.025
20 | UCCUGGAUGAGCUUCGCAUAGUAUUUAGUUA | 0.258 ± 0.02
21 | UCCUGGAUCAGCUUCAUAGUAUUUAGUUA | 0.235 ± 0.012
22 | UCCUGGAACAGAUUGCAUAGUAUUUAGUUA | 0.284 ± 0.012
23 | UCCUGGUACAGCUUGCAUUGUAUUUAGUUA | 0.171 ± 0.017
24 | UCCUGGAUGUGCUUGCAUAGUAUUUGGUUA | 0.131 ± 0.013
